Laboratory results taken from PubChem BioAssay (NCI).
The panel holds about 83,000 compounds, 20% with a hit somewhere; the sample as a whole holds those more often.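 Assay: single dose, 48 h. Readout: percent growth (0 = no net growth; negative = cell death). Active: <10.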 Unmarked numbers belong to inactive results. The source made the active and inactive calls.

Tested on: HL-60(TB) leukemia
Test: NCI-60 one-dose screen, 48 h (100 = growth as untreated, 0 = no growth, -100 = all killed)
Details: 10 µM unless noted

SMILES | growth
Cc1ccc(N=Nc2c(N)nn3c(-c4cc5ccccc5oc4=O)ccnc23)cc1 | 36.4%
c1ccc(-c2csc(Nc3cccc(Nc4nc(-c5ccccc5)cs4)c3)n2)cc1 | 65.9%
COc1ccc(-c2nc3ccc(-c4nnc(SCc5ccccc5)o4)cc3[nH]2)cc1OC | 78.4%
COc1ccc(Nc2nnc(-c3c[nH]c4ccccc34)o2)cc1 | 29.8%
COC(=O)c1ccc(-c2c(-c3ccccc3)c(F)c3oc(C(=O)OC)c(N)c3c2-c2ccccc2)cc1 | 105%
Nc1nnc(-c2c[nH]c3ncc(Br)cc23)c(-c2c[nH]c3ccc(F)cc23)n1 | -0.929% (active)
COC[C@@H](CC(C)C)N=C1N/C(=C\c2ccc3ncsc3c2)C(=O)N1C | -1.54% (active)
COc1ccc(N2N=C(c3ccc4c(c3)OCCO4)CC2c2cccc(NC(=O)CCCNS(=O)(=O)c3ccc(F)cc3)c2)cc1 (stereo not drawn) | 80.5%
CC(=O)Nc1ccc(-n2cnc3cc(-c4ccc(O)cc4)ccc32)cc1C(F)(F)F | 4.45% (active)
Cc1ccc(-c2ccc(SCC(=O)Nc3ccc(S(N)(=O)=O)cc3Br)nn2)cc1 | 100%
Cc1cc(C)c2[nH]c(=O)c(C(c3nnnn3Cc3ccc4c(c3)OCO4)N3CCN(C)CC3)cc2c1 (stereo not drawn) | 129%
CC(C)(C)C(=O)c1c2c(c3ccc4c5ccccc5ccc4n13)C(=O)c1ccccc1C2=O | 94.2%
COC(=O)CC1CC1C1Cc2c(nc(N(C)S(C)(=O)=O)nc2C(C)C)-c2ccc(F)cc21 (stereo not drawn) | 58.7%
